This is part of a sample that, as a whole, favours compounds with a hit. Of some 79,000 tested, about 15% had one in any assay. Calls of active or inactive are those of the source. Cut-off read from the data, not from the text of the source: active = growth inhibition above about 70%; inactive = the rest.
Key:
[1] = NCI Yeast Anticancer Drug Screen. Data for the rad52 strain (AID 147);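 note: 0% = growth of vehicle-treated control cultures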; conditions: S. cerevisiae rad52 mutant growth inhibition, active compounds read high
Procedure, shortened: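 Inhibition of yeast growth, referenced to vehicle controls, was the measured output for a strain with defective DNA damage repair.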

[2] = NCI Yeast Anticancer Drug Screen. Data for the wt1 strain (AID 149);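 note: 0% = growth of vehicle-treated wt1 cultures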; conditions: S. cerevisiae wt1 strain (SPY 50644) growth inhibition, active compounds read high
Procedure, shortened: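 Growth inhibition read against vehicle controls after compound exposure of the wt1 yeast strain.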

[3] = NCI Yeast Anticancer Drug Screen. Data for the rad50EPP+ strain (AID 151);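 note: 0% = growth of vehicle-treated control cultures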; conditions: S. cerevisiae rad50 mutant strain, active compounds read high
Procedure, shortened: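 Genetically defined yeast (rad50EPP+, DNA damage repair alteration) is grown with compound, and inhibition of growth is expressed relative to vehicle-treated controls.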

[4] = NCI Yeast Anticancer Drug Screen. Data for the mgt1 strain (AID 153); conditions: S. cerevisiae mgt1 mutant growth inhibition, active compounds read high
Procedure, shortened: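 In the mgt1 strain, test compounds were added and growth inhibition was determined relative to vehicle-treated controls.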

[5] = NCI Yeast Anticancer Drug Screen. Data for the rad50 strain (AID 155);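 note: 0% = growth of vehicle-only cultures of the same strain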; conditions: S. cerevisiae rad50 strain growth inhibition, active compounds read high
Procedure, shortened: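 Readout: growth inhibition relative to vehicle-treated cultures. Compound exposure was carried out in a genetically defined yeast strain deficient in DNA damage repair.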

[6] = NCI Yeast Anticancer Drug Screen. Data for the mec2-1 strain (AID 157); conditions: S. cerevisiae mec2-1 strain, active compounds read high
Procedure, shortened: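 Each compound was tested on mec2-1 yeast, a strain altered in DNA damage repair or cell cycle control. Growth inhibition is reported relative to vehicle.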

[7] = NCI Yeast Anticancer Drug Screen. Data for the rad14 strain (AID 159);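 note: 0% = growth of vehicle-treated control cultures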; conditions: S. cerevisiae rad14 strain growth inhibition, active compounds read high
Procedure, shortened: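 Growth inhibition vs vehicle controls; genetically altered yeast strain (DNA damage repair defect) treated with test compounds.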

[8] = NCI Yeast Anticancer Drug Screen. Data for the sgs1 mgt1 strain (AID 161);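 note: 0% = growth of cultures given vehicle only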; conditions: S. cerevisiae sgs1 mgt1 strain, active compounds read high
Procedure, shortened: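 Genetically altered yeast, compound exposure, growth inhibition relative to vehicle.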

[9] = NCI Yeast Anticancer Drug Screen. Data for the CLN2oe strain (AID 163);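 note: 0% = growth of vehicle-only control cultures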; conditions: S. cerevisiae CLN2oe strain, active compounds read high
Procedure, shortened: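 First, the altered yeast strain was treated with each compound; second, its growth was measured; finally, inhibition was derived by comparison with vehicle controls.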

[10] = NCI Yeast Anticancer Drug Screen. Data for the cln2 rad14 strain (AID 165);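 note: 0% = growth equal to vehicle treated cultures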; conditions: S. cerevisiae cln2 rad14 strain, active compounds read high
Procedure, shortened: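 Test compounds were added to cln2 rad14 yeast cultures; inhibition of growth was then determined by comparison with vehicle treatment.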

[11] = NCI Yeast Anticancer Drug Screen. Data for the bub3 strain (AID 167); conditions: S. cerevisiae bub3 mutant strain, active compounds read high
Procedure, shortened: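 Readout: yeast growth inhibition, expressed relative to vehicle-only wells. The test organism is a mutant strain from a panel with lesions in DNA repair or checkpoint genes.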

[12] = NCI Yeast Anticancer Drug Screen. Data for the wt2 strain (AID 169);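 note: 0% = growth of vehicle-treated yeast cultures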; conditions: S. cerevisiae wt2 strain growth inhibition, active compounds read high
Procedure, shortened: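 The panel's yeast strains carry defined changes in DNA repair or cell cycle genes. Each strain is grown with compound, and growth loss is scored relative to vehicle.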

[13] = NCI Yeast Anticancer Drug Screen. Data for the mlh1 strain (AID 171);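 note: 0% = growth of vehicle-treated control cultures of the same strain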; conditions: S. cerevisiae mlh1 strain growth inhibition, active compounds read high
Procedure, shortened: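 Inhibition values reflect reduced yeast growth in the presence of compound, referenced to vehicle controls, using a strain chosen for its alteration in DNA repair or cell cycle control.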

[14] = NCI Yeast Anticancer Drug Screen. Data for the mlh1 rad18 strain (AID 175); conditions: S. cerevisiae mlh1 rad18 strain growth inhibition, active compounds read high
Procedure, shortened: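 Inhibition values reflect reduced growth of mutant yeast versus vehicle-treated controls following compound exposure; the mutations affect DNA damage repair.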

[15] = NCI Yeast Anticancer Drug Screen. Data for the rad18 strain (AID 177); conditions: S. cerevisiae rad18 mutant growth inhibition, active compounds read high
Procedure, shortened: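 Steps: expose repair-mutant yeast to compound; measure growth; express as inhibition relative to vehicle control.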

[16] = NCI Yeast Anticancer Drug Screen. Data for the sgs1 strain (AID 173);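 note: 0% = growth of vehicle-only control cultures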; conditions: S. cerevisiae sgs1 mutant, active compounds read high
Procedure, shortened: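 Vehicle-treated cultures served as reference for growth inhibition of a yeast strain altered in DNA damage repair or cell cycle control after compound exposure.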

[17] = at 5.0 µM (retest, dose inferred, filed as 0.5)
[18] = at 50.0 µM (retest, dose inferred, filed as 5.0)

Measured: growth inhibition

c1ccc(-c2nc3cccnc3s2)cc1
active: [5]; at 50.0 µM 73.5%
inactive: [1]; at 1.2 µM 1% | [1]; at 3.7 µM 1% | [1]; at 11.0 µM 6% | [1]; at 33.0 µM 14% | [1]; at 100.0 µM 16% | [2]; at 1.2 µM -2% | [2]; at 3.7 µM -4% | [2]; at 11.0 µM -2% | [2]; at 33.0 µM -2% | [2]; at 100.0 µM 0% | [3]; at 1.2 µM 3% | [3]; at 3.7 µM 7% | [3]; at 11.0 µM 8% | [3]; at 33.0 µM 19% | [3]; at 100.0 µM 24% | [4]; at 1.2 µM 1% | [4]; at 3.7 µM -2% | [4]; at 11.0 µM -1% | [4]; at 33.0 µM -10% | [4]; at 100.0 µM -11% | [5]; at 1.2 µM 2% | [5]; at 3.7 µM 9% | [5]; [17] 5% | [5]; at 11.0 µM 5% | [5]; at 33.0 µM 9% | [5]; [18] 56% | [5]; at 100.0 µM 33% | [6]; at 1.2 µM -2% | [6]; at 3.7 µM -1% | [6]; [17] 5% | [6]; at 11.0 µM -3% | [6]; at 33.0 µM -12% | [6]; [18] 20% | [6]; at 50.0 µM 9.5% | [6]; at 100.0 µM 20% | [7]; at 1.2 µM -3% | [7]; at 3.7 µM 0% | [7]; at 11.0 µM -2% | [7]; at 33.0 µM 1% | [7]; at 100.0 µM 5% | [8]; [17] -5% | [8]; [18] 18% | [8]; at 50.0 µM 13.6% | [9]; at 1.2 µM 0% | [9]; at 3.7 µM -1% | [9]; at 11.0 µM 0% | [9]; at 33.0 µM -5% | [9]; at 100.0 µM 3% | [10]; [17] -25% | [10]; [18] -19% | [10]; at 50.0 µM 5.55% | [11]; at 1.2 µM -4% | [11]; at 3.7 µM 0% | [11]; [17] 25% | [11]; at 11.0 µM 10% | [11]; at 33.0 µM 10% | [11]; [18] 43% | [11]; at 50.0 µM -2.7% | [11]; at 100.0 µM 14% | [12]; at 1.2 µM -2% | [12]; at 3.7 µM -3% | [12]; at 11.0 µM -3% | [12]; at 33.0 µM -5% | [12]; at 100.0 µM 0% | [13]; at 1.2 µM 2% | [13]; at 3.7 µM 13% | [13]; at 11.0 µM 2% | [13]; at 33.0 µM -2% | [13]; at 100.0 µM 15% | [14]; [17] -8% | [14]; [18] 1% | [14]; at 50.0 µM -4.1% | [15]; at 1.2 µM 3% | [15]; at 3.7 µM 2% | [15]; at 11.0 µM -1% | [15]; at 33.0 µM -6% | [15]; at 100.0 µM -15%

O=C(NC(Nc1ccc(F)c(Cl)c1)(C(F)(F)F)C(F)(F)F)C(C(F)(F)F)C(F)(F)F
inactive: [1]; at 1.2 µM -2% | [1]; at 3.7 µM 12% | [2]; at 1.2 µM 8% | [2]; at 3.7 µM 7% | [2]; at 11.0 µM 48% | [3]; at 1.2 µM -7% | [3]; at 3.7 µM -13% | [3]; at 11.0 µM -25% | [3]; at 33.0 µM -16% | [3]; at 100.0 µM 2% | [4]; at 1.2 µM 26% | [4]; at 3.7 µM 25% | [4]; at 11.0 µM 54% | [5]; at 1.2 µM 8% | [5]; at 3.7 µM 17% | [5]; [17] 28% | [5]; at 11.0 µM 44% | [5]; at 50.0 µM 24.6% | [6]; at 1.2 µM 8% | [6]; at 3.7 µM 23% | [6]; [17] 3% | [6]; at 50.0 µM 27.6% | [7]; at 1.2 µM 9% | [7]; at 3.7 µM 19% | [7]; at 11.0 µM 26% | [8]; [17] 17% | [8]; at 50.0 µM 36% | [9]; at 1.2 µM 9% | [9]; at 3.7 µM 32% | [10]; [17] 43% | [11]; at 1.2 µM 5% | [11]; at 3.7 µM 15% | [11]; [17] 20% | [13]; at 1.2 µM 26% | [13]; at 3.7 µM 25% | [13]; at 11.0 µM 54% | [16]; at 1.2 µM 8% | [16]; at 3.7 µM 14% | [16]; at 11.0 µM 42% | [14]; [17] 21% | [15]; at 1.2 µM 22% | [15]; at 3.7 µM 14% | [15]; at 11.0 µM 40%
active: [1]; at 11.0 µM 70% | [1]; at 33.0 µM 93% | [1]; at 100.0 µM 97% | [2]; at 33.0 µM 96% | [2]; at 100.0 µM 98% | [4]; at 33.0 µM 94% | [4]; at 100.0 µM 98% | [5]; at 33.0 µM 91% | [5]; [18] 96% | [5]; at 100.0 µM 96% | [6]; at 11.0 µM 74% | [6]; at 33.0 µM 97% | [6]; [18] 92% | [6]; at 100.0 µM 98% | [7]; at 33.0 µM 85% | [7]; at 100.0 µM 94% | [8]; [18] 72% | [9]; at 11.0 µM 92% | [9]; at 33.0 µM 97% | [9]; at 100.0 µM 97% | [10]; [18] 98% | [10]; at 50.0 µM 88% | [11]; at 11.0 µM 80% | [11]; at 33.0 µM 95% | [11]; [18] 95% | [11]; at 50.0 µM 75% | [11]; at 100.0 µM 97% | [13]; at 33.0 µM 94% | [13]; at 100.0 µM 98% | [16]; at 33.0 µM 93% | [16]; at 100.0 µM 96% | [14]; [18] 90% | [14]; at 50.0 µM 93.4% | [15]; at 33.0 µM 83% | [15]; at 100.0 µM 92%

From PubChem BioAssay (NCI)
